# Reference: PubChem BioAssay
# A number with no mark means an inactive call. This is one part of the list. Active and inactive are the calls of the source.
# How the values were obtained:
# [1] = biological target: Short transient receptor potential channel 4 (Mus musculus) (UniProt Q9QUQ5); experiment: DAMGO-gated TRPC4 membrane potential modulation – cell-based, second specificity screen, HEK293 TRPC4/mu-opioid, selectivity assay for TRPC6 inhibitor project, confirmation (AID 2776;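 active = compounds whose fluorescence signal differed from control wells by over 3 SD, either direction, in both duplicate plates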); details: HEK293 TRPC4/MOR, membrane potential dye fluorescence, at 10 µM, channel activated by saturating DAMGO dose; hits give high values
# [2] = tested on: transient receptor potential cation channel C4 (TRPC4), mouse; experiment: membrane potential change in TRPC4 cells – cell-based, HEK293 TRPC4/mu-opioid, membrane potential dye, selectivity assay for TRPC6 inhibitor project, confirmation (AID 2777;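 active = rise or fall in signal beyond 3 SD of buffer-only wells in both replicate plates, either sign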;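 also: integrated kinetic ratio of fluorescence range over baseline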); details: membrane potential fluorescence, at 10 µM
# [3] = parental HEK293 depolarization signal interference – cell-based, second counter screen, counter-screen for TRPC6 inhibitor project, confirmation (AID 2779;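 active = membrane potential signal moving either way by over 3 SD of the maximum-effect control, in both duplicate plates, meaning non-specific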); details: parental HEK293 membrane potential dye fluorescence; at 10 µM; maximal acetylcholine challenge after compound addition
# [4] = nonspecific voltage dye signal in HEK293 – cell-based, parental HEK293, counter-screen for TRPC6 inhibitor project, confirmation (AID 2780;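 active = membrane potential signal shifting up or down by more than 3 SD of buffer-only wells, on both duplicate plates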;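 as to membrane potential signal change: plate controls were buffer EC0 wells for no effect and acetylcholine ECmax wells for full effect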); details: parental HEK293 membrane potential dye fluorescence; at 10 µM
# [5] = biological target: Short transient receptor potential channel 6 (Mus musculus) (UniProt Q61143); experiment: blockers of TRPC6 cation channel activity – HEK293 cells, membrane potential dye, duplicate, confirmation (AID 488960;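 active = fluorescence ratio falls more than 5 SD below the full-stimulation control mean, in both duplicate runs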;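 as to inhibition: integrated fluorescence ratio of peak minus minimum over baseline after agonist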); details: ACh-evoked depolarization, at 10 µM; hits give high values
# [6] = biological target: Short transient receptor potential channel 6 (Mus musculus) (UniProt Q61143); experiment: mouse TRPC6 channel activators, confirmation, HEK293 cells, membrane potential dye, duplicate (AID 488961;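 active = ratio signal rise beyond 5 SD above unstimulated control wells' mean, seen in both duplicate runs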); details: HEK293-TRPC6 membrane potential dye fluorescence, FDSS, at 10 µM; hits give high values
# [7] = biological target: Potassium voltage-gated channel subfamily KQT member 2 (Rattus norvegicus) (UniProt O88943); experiment: W236L mutant KCNQ2 current enhancers – cell-based, rat KCNQ2 W236L, CHO, automated patch clamp, mechanism study for KCNQ2 potentiator project (AID 2558); details: at 25 µM
# [8] = biological target: Inward rectifier potassium channel 2 (Mus musculus) (UniProt P35561); experiment: PubChem AID 2345; details: HEK293 Kir2.1, FluxOR thallium flux fluorescence; at 10 µM; hits give high values;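 also: 0% = vehicle mean plus 3 SD and 100% = vehicle minus no-stimulus blank window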
# [9] = nonspecific flux increase, KCNQ1-free cells – parental CHO cells, counter-screen for KCNQ1 potentiator project (AID 493006;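 active = duplicate-averaged activation above buffer control mean plus 5 SD of those controls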;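 also: fluorescence ratio of max minus min over baseline after K+ and Tl+ depolarization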); details: parental CHO-K1 cells, FluxOR thallium flux, at 10 µM; hits give high values
# [10] = biological target: Potassium voltage-gated channel subfamily KQT member 1 (Homo sapiens) (UniProt P51787); experiment: enhancement of KCNQ1 channel thallium flux – FluxOR thallium flux, CHO cells, duplicates, confirmation (AID 493007;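 active = potentiation averaged over duplicate wells exceeding buffer-only control mean by more than 3 SD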;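 also: 0% = buffer-only wells and 100% = R-L3 activator control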); details: KCNQ1 cell line, FluxOR thallium flux fluorescence, at 10 µM; hits give high values, % of reference activator effect, buffer zero
# [11] = biological target: Potassium voltage-gated channel subfamily KQT member 2 (Rattus norvegicus) (UniProt O88943); experiment: KCNQ2 thallium flux enhancement – KCNQ2-CHO-K1 cells, selectivity assay for KCNQ1 potentiator project (AID 493009;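 active = mean duplicate potentiation above the buffer control mean plus 5 SD of buffer wells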;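 also: assay conditions were tuned for KCNQ1 rather than KCNQ2 modulators; signal is max minus min fluorescence divided by baseline after thallium stimulus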); details: FluxOR thallium flux fluorescence, at 10 µM; hits give high values, scaled: buffer 0, activator control 100
# [12] = biological target: Potassium voltage-gated channel subfamily KQT member 1 (Homo sapiens) (UniProt P51787); experiment: KCNQ1 activators by electrophysiology – IonWorks patch clamp, KCNQ1-CHO cells, orthogonal assay for KCNQ1 potentiator project, confirmation (AID 493184;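 active = current rise at least 3 SD above the untreated control mean in each of two repeat wells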); details: automated patch clamp current, at 10 µM; hits give high values
# Sequence of Short transient receptor potential channel 4 (Mus musculus) (Q9QUQ5 whole entry, looked up): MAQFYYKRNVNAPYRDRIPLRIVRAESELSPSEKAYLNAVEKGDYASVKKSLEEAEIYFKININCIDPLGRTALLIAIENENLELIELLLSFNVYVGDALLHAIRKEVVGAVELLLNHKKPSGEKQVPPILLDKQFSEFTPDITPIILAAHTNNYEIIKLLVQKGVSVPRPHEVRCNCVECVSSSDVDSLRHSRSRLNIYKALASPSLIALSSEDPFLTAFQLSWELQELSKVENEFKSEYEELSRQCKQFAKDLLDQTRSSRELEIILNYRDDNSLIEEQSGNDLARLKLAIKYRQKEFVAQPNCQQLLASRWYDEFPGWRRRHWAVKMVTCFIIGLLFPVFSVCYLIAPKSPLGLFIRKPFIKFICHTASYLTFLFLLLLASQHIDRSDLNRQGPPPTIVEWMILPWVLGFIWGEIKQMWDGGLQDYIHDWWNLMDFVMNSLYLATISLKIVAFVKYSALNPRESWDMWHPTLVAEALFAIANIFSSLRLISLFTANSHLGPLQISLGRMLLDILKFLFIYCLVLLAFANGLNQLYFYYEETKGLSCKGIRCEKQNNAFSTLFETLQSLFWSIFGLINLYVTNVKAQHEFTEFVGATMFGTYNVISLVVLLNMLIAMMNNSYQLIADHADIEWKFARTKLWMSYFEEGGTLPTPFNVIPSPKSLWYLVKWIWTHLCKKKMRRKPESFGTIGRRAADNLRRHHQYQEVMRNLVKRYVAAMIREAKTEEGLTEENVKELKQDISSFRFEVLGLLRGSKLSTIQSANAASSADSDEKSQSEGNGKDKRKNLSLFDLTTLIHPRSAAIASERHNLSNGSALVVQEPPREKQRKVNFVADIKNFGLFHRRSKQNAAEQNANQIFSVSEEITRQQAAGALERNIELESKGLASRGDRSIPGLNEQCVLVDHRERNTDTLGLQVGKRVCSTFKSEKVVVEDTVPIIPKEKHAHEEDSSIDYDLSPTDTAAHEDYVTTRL
# Sequence of Short transient receptor potential channel 6 (Mus musculus) (Q61143 whole entry, looked up): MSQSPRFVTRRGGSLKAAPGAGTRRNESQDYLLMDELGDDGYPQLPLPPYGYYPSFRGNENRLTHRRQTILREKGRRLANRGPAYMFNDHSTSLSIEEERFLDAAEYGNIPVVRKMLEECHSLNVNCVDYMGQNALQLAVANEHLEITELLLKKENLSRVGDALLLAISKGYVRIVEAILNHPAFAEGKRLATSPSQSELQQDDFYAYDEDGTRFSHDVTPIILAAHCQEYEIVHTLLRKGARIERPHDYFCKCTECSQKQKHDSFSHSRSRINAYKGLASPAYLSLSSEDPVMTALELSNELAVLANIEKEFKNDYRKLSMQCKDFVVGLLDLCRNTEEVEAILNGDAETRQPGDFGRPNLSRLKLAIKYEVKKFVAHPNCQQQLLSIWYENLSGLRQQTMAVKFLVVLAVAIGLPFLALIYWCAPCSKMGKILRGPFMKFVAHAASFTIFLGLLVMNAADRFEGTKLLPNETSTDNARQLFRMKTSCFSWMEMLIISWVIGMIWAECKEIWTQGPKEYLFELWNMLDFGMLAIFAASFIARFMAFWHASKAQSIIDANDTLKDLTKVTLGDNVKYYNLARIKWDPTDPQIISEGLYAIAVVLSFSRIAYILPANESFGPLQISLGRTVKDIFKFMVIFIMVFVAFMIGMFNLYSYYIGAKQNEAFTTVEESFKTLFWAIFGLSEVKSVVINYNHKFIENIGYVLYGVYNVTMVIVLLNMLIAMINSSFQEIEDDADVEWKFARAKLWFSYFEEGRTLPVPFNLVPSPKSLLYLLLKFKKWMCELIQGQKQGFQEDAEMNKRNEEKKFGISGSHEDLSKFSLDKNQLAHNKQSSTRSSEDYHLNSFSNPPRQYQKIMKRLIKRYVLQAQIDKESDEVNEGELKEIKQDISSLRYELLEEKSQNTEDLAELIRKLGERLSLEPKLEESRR
# Sequence of Potassium voltage-gated channel subfamily KQT member 1 (Homo sapiens) (P51787 whole entry, looked up): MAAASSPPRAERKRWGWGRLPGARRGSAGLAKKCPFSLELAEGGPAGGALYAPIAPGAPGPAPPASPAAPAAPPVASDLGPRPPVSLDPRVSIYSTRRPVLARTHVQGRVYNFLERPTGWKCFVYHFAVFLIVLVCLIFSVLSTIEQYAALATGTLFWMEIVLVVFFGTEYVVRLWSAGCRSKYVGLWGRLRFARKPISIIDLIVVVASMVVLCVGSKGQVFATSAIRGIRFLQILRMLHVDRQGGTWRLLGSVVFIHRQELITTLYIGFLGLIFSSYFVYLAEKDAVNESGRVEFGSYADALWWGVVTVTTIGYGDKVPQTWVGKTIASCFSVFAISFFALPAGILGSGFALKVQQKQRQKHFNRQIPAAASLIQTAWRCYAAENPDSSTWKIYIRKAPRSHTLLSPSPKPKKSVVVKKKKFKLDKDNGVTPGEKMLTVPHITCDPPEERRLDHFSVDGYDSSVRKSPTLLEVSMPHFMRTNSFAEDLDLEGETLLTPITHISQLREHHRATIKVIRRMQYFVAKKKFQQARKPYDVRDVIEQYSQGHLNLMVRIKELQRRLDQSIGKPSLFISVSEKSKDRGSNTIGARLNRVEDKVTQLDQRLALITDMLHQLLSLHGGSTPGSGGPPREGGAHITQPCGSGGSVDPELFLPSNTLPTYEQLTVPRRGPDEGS
# Sequence of Inward rectifier potassium channel 2 (Mus musculus) (P35561 whole entry, looked up): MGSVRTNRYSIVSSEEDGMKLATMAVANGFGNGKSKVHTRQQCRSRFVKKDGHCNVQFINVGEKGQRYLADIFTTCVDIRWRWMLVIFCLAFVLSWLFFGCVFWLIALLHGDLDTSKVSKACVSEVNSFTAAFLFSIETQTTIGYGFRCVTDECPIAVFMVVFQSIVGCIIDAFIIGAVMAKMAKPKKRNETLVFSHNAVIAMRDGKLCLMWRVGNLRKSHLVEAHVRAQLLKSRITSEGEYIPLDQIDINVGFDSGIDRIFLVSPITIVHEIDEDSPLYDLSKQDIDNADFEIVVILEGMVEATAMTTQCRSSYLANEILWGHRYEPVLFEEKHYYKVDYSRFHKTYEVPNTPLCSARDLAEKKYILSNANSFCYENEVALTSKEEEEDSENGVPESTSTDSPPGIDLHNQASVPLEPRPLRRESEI
smiles,measurement,setting,value
CC(Nc1nc(N2CCCC2)nc2ccccc12)c1ccccc1 (stereo not given),outcome,[1],inactive
same,outcome,[2],inactive
same,outcome,[3],inactive
same,outcome,[4],inactive
same,outcome,[5],inactive
same,outcome,[6],inactive
CCCCOc1ccc(CSC(=N)N)cc1[N+](=O)[O-],inhibition,[1],77.5% (active)
same,outcome,[2],inactive
same,outcome,[3],inactive
same,membrane potential signal change,[4],-186% (active)
same,outcome,[5],inactive
same,outcome,[6],inactive
Cc1cc(C(=O)OCC(=O)Nc2ccc(F)c(F)c2)c(C)o1,outcome,[7],inactive
CC(=O)NNC(=O)c1csc(Cc2c(Cl)sc3ccc(Cl)cc23)n1,activity over 3SD threshold,[8],-69.1%
same,"current increase over 3SD of negative controls (%), hits give high values",[7],1.62% (active)
CC(C)(C)C1CCC(C(=O)NCC(c2cccs2)N2CCOCC2)CC1 (stereo not given),activity over 3SD threshold,[8],-57.7%
same,outcome,[7],inactive
Oc1c(Cl)cc(Cl)c(Cl)c1Cc1c(O)c(Cl)cc(Cl)c1Cl,activity over 3SD threshold,[8],-73.8%
same,outcome,[7],inactive
same,inhibition,[1],29.5% (active)
same,"activity change, negative = inhibition",[2],4.36% (active)
same,signal change vs control,[3],-19% (active)
same,membrane potential signal change,[4],2.04% (active)
same,inhibition,[5],96.7% (active)
same,outcome,[6],inactive
same,activation,[9],414% (active)
same,potentiation,[10],81.5% (active)
same,potentiation,[11],480% (active)
same,outcome,[12],inactive
O=c1c2cc(Br)ccc2nc(-c2cccc(Cl)c2)n1O,outcome,[7],inactive
same,activation,[9],803% (active)
same,potentiation,[10],257% (active)
same,potentiation,[11],703% (active)
same,outcome,[12],inactive
Fc1cc(F)c2nc(Nc3nc4c(F)cccc4s3)sc2c1,outcome,[7],inactive
same,activation,[9],330% (active)
same,potentiation,[10],196% (active)
same,potentiation,[11],422% (active)
same,outcome,[12],inactive
COc1ccc(NC(=O)CCCC2CCCCC2)c(OC)c1,outcome,[7],inactive
